Consider five compounds from PubChem BioAssay.

One experiment deals with Albumin (Bos taurus) (UniProt P02769). Put plainly: compounds binding labelled BSA control protein – biochemical, small-molecule microarray, Alexa647 label, 635/667 nm fluorescence, artefact control for SMM control protein annotation, profiling panel (AID 1118).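 Also: score merges 667 nm emission intensity and signal-to-noise per printed compound spot.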 To be noted: BSA-A647 binding, fluorescence 635 nm, higher = more signal.
Albumin (Bos taurus), sequence (P02769 whole entry, looked up): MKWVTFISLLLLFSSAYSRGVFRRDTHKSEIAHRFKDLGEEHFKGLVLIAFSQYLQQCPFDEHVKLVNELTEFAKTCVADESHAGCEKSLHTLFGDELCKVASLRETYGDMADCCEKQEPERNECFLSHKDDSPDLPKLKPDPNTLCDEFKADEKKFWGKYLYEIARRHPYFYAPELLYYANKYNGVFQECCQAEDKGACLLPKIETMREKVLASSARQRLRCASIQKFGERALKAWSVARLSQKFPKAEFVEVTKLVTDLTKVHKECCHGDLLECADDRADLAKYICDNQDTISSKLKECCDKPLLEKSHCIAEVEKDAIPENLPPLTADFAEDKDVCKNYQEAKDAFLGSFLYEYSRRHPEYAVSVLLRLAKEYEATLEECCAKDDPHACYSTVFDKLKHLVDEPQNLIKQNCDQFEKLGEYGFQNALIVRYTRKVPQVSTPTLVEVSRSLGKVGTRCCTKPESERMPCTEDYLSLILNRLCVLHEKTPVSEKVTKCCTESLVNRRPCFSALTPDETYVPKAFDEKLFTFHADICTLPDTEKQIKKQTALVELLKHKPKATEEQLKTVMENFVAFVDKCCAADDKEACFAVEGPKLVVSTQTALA
Experiment [1] is described as follows: probe aXIP binding to arrayed compounds – biochemical, NeuroSMM set, 635/667 nm fluorescence, primary screen (AID 1119).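 Also: probe is the protein aXip251-270 applied at 1 µg/mL to compound-printed slides; binding of probe to printed compounds measured as 667 nm fluorescence plus signal to noise.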 To be noted: small-molecule microarray, higher = more signal, called active from +8 up or from −8 down.
Experiment [2] can be described thus: probe aNOTCH3 binding on compound microarray – biochemical, small-molecule microarray, 635/667 nm fluorescence, primary screen (AID 1120).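 Also: probe is a biotin-tagged antibody raised against NOTCH3 rather than NOTCH3 protein; score merges spot fluorescence near 667 nm with spot signal to noise.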 As to conditions: higher = more signal.
Experiment [3] is described as follows: probe aNOTCH2 binding on compound microarray – biochemical, small-molecule microarray, 635/667 nm fluorescence, primary screen (AID 1121).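 Also: score merges feature fluorescence read at 667 nm with its signal to noise.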 As to conditions: higher = more signal.
Experiment [4] deals with Carbonic anhydrase 2 (Homo sapiens) (UniProt P00918). Put plainly: compounds binding carbonic anhydrase 2 – biochemical, small-molecule microarray, Alexa647-labelled CAII, profiling panel (AID 1122). As to conditions: CAII-A647 binding fluorescence, higher = more signal.
A short description of experiment [5]: COS7 lysate on small-molecule microarray, probe aHis, 635 nm (AID 1123).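 Also: z-score combines 667nm fluorescence intensity with signal-to-noise per printed compound spot.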 As to conditions: COS7 cell lysate, fluorescence, higher = more signal.
A short description of experiment [6]: probe aLAP1 signal on lysate-treated microarray – cell lysate, small-molecule microarray, COS7 lysate, primary screen (AID 1124).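 Also: lysate comes from COS7 cells expressing LAP1 and is applied at 0.3 µg/mL; score merges spot fluorescence near 667 nm with signal-to-noise over triplicate slides.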 To be noted: probe aLAP1, fluorescence, higher = more signal.
The subject of another experiment is Sam68 (KHDRBS1). As to the kind of experiment: compounds binding KHDRBS1 protein – biochemical, small-molecule microarray, 635 nm fluorescence, primary screen (AID 1125).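 Also: score merges 667 nm channel intensity with signal to noise over triplicate slides.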 To be noted: higher = more signal.
The subject of experiment [7] is Chordin-like protein 2 (CHRDL2). As to the kind of experiment: compounds binding chordin-like 2 – biochemical, small-molecule microarray, 635 nm fluorescence, primary screen (AID 1126).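 Also: printed compound slides probed with Chrdl2 protein at 4 µg/mL for 1 h at 4 C; score merges 667 nm emission intensity with signal to noise over three replicate slides.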 To be noted: fluorescence 635 nm, higher = more signal.
In experiment [8] the target is Concanavalin-A (Canavalia ensiformis) (UniProt P02866). Put plainly: compounds binding concanavalin A lectin – biochemical, small-molecule microarray, Alexa647 label, 635 nm, artefact control for SMM control protein annotation, primary screen (AID 1127).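 Also: z combines 667 nm emission intensity with signal-to-noise across three replicate slides.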 As to conditions: ConA-A647 binding fluorescence, higher = more signal.
Concanavalin-A (Canavalia ensiformis), sequence (P02866 whole entry, looked up): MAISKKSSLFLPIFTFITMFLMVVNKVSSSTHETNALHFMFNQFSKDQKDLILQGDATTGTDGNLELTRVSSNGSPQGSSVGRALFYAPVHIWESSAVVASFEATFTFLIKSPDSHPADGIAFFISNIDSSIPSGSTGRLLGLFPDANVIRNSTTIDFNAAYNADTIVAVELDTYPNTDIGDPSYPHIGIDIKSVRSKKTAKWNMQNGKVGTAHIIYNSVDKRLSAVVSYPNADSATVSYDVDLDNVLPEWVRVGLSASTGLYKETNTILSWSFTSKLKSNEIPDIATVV
A short description of experiment [9]: compounds binding Alexa647 anti-His antibody – biochemical, small-molecule microarray, 635 nm fluorescence, artefact control for SMM control protein annotation, primary screen (AID 1128).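 Also: score merges feature fluorescence with signal-to-noise for each printed compound spot.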 As to conditions: higher = more signal.
Experiment [10] relates to Human papillomavirus type 1a E7 protein (residues 1-88). As to the kind of experiment: HPV1a E7 small-molecule binders, primary screen, biochemical, small-molecule microarray, residues 1-88, 635 nm (AID 1129). As to conditions: small-molecule microarray binding, fluorescence 635 nm; higher = more signal.
Experiment [11] has as its target Focal adhesion kinase 1 (Homo sapiens) (UniProt Q05397). Put plainly: PTK2 protein binding on printed compound slides – biochemical, small-molecule microarray, 635/667 nm fluorescence, BSA, DTT, primary screen (AID 1130).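 Also: composite of spot emission at 667 nm and signal to noise over triplicate slides.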 To be noted: 635 nm fluorescence, higher = more signal.
For experiment [12], the system named is Fibrinogen (Alexa647-labelled). Put plainly: Alexa647-fibrinogen binding to printed small molecules – biochemical, small-molecule microarray, 635/667 nm fluorescence, artefact control for SMM control-protein annotation, profiling panel (AID 1131).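 Also: z-score merges 667 nm fluorescence with per-spot signal-to-noise over triplicate slides.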 To be noted: fibrinogen-A647 binding fluorescence, higher = more signal.
In experiment [13] the target is Follistatin (Homo sapiens) (UniProt P19883). Put plainly: FST protein binding to printed compounds – biochemical, small-molecule microarray, 635/667 nm fluorescence, primary screen (AID 1132). As to conditions: 635 nm fluorescence, higher = more signal.
Follistatin (Homo sapiens), sequence (P19883 whole entry, looked up): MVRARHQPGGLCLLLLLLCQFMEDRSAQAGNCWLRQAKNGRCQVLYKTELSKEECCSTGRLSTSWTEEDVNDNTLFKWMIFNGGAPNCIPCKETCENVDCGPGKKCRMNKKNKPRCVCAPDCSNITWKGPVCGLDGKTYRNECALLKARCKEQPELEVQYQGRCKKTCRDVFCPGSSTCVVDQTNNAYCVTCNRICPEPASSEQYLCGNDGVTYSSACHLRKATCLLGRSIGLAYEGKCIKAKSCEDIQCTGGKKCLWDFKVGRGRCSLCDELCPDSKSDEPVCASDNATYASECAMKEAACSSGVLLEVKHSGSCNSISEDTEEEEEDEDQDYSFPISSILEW
Experiment [14] concerns the target Fibroblast growth factor 2 (Homo sapiens) (UniProt P09038). As to the kind of experiment: basic fibroblast growth factor binding to printed compounds – biochemical, small-molecule microarray, 635/667 nm fluorescence, primary screen (AID 1133). As to conditions: FGF2, fluorescence 635/667, higher = more signal.
A short description of experiment [15]: JC-1 mitochondrial potential readout, lung cancer cells – cell-based, A549, JC-1 fluorescence, basal, 24 h, 100 nL, profiling panel (AID 1138).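 Also: A549 lung adenocarcinoma cells under basal conditions with no added stimulus; test concentration not given here.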 To be noted: higher = more signal.
The next experiment relates to Lefty1. As to the kind of experiment: Lefty1 protein binding to printed compounds – biochemical, small-molecule microarray, 635/667 nm fluorescence, primary screen (AID 1139). To be noted: fluorescence 635/667, higher = more signal.
In experiment [16] the test system is wheat germ agglutinin (Triticum aestivum), Alexa647-labelled. Put plainly: Alexa647-WGA lectin binding to printed small molecules – biochemical, small-molecule microarray, 635/667 nm fluorescence, artefact control for SMM control-protein annotation, profiling panel (AID 1140).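 Also: score merges 667 nm feature emission with signal to noise over triplicate slides.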 As to conditions: WGA-A647 binding, 635 nm fluorescence, higher = more signal.
Experiment [17] has as its target Luciferin 4-monooxygenase (Photinus pyralis) (UniProt P08659). Put plainly: inhibition of purified Photinus pyralis luciferase – biochemical, luminescence, purified enzyme, 2006 set, primary screen (AID 1141).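 Also: cell-free assay with purified firefly luciferase at 100 ng per well in PBS; test concentration not given here.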 To be noted: purified firefly luciferase, SteadyGlo luminescence, 30 min; higher = more signal, called active from +8 up or from −8 down.

Active and inactive are the calls of the source.

Luciferin 4-monooxygenase (Photinus pyralis), sequence (P08659 whole entry, looked up): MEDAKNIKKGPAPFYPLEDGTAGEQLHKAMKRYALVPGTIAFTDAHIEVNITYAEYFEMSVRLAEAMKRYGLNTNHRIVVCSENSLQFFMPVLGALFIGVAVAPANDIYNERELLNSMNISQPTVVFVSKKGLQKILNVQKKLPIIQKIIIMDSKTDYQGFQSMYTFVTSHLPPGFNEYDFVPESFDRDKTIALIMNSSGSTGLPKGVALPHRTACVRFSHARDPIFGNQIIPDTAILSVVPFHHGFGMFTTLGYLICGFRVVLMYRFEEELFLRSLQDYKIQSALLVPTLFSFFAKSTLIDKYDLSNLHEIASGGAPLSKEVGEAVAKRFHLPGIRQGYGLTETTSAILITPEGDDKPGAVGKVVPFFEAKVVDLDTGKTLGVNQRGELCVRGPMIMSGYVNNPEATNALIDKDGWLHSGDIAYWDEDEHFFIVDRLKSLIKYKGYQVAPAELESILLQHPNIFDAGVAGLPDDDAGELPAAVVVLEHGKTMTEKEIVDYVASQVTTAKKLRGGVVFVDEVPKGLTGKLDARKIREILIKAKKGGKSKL
Fibroblast growth factor 2 (Homo sapiens), sequence (P09038 whole entry, looked up): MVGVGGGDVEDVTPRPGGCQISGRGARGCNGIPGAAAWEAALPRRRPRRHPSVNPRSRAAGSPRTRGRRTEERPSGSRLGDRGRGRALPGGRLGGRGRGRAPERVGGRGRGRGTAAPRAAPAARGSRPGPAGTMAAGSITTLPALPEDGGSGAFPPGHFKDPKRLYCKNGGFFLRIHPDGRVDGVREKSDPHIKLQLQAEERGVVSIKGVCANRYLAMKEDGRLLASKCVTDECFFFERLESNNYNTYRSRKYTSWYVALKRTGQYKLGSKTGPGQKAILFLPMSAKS
Focal adhesion kinase 1 (Homo sapiens), sequence (Q05397 whole entry, looked up): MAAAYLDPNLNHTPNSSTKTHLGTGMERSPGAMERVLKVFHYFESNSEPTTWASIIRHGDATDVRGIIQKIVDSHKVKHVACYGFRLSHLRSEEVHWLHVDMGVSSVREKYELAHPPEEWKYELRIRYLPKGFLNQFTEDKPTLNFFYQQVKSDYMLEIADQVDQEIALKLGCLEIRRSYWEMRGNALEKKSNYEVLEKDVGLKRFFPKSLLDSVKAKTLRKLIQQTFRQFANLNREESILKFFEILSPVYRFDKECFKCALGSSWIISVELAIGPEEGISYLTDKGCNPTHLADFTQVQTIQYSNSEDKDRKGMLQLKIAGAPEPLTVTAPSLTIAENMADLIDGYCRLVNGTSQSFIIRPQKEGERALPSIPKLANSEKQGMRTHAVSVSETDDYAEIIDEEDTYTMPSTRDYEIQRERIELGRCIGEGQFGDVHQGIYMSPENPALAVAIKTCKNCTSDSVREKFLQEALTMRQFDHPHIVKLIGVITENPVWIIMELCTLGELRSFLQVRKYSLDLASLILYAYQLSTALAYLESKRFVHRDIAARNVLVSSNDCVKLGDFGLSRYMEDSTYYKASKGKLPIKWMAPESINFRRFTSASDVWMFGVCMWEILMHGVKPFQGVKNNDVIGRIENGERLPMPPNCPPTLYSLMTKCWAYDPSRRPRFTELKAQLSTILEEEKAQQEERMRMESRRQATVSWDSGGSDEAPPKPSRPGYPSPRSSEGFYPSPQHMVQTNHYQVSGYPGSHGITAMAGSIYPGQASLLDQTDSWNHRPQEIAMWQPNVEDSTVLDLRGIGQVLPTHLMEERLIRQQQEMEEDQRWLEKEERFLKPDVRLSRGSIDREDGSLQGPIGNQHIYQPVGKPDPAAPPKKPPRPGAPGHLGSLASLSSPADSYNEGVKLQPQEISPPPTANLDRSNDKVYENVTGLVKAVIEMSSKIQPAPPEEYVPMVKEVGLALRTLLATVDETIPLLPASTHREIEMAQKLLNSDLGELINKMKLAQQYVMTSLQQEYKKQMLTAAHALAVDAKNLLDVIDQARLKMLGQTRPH

`COc1cc(OC)c(C(O)C2C=CC3C(=O)N(C)C(=O)C3N2NC(=O)OC(C)(C)C)cc1Br` (stereo not given): the composite z-score with Albumin (Bos taurus) was determined as 0.881; in [2] it was 0.398; in experiment [3], 0.354; in experiment [4], 0.584; in experiment [5], 3.05; in [6], 0.91. For the same compound, the composite z-score in the experiment on Sam68 (KHDRBS1) is 1.3; in experiment [7] it was -0.251; in [8] it was 1.09; in [9], 0.476; in [10], 1.29; in [11] it was 0.776. For the same compound, the composite z-score in [12] was 1.03; in experiment [13], 1.25; in experiment [14], 0.128; with Lefty1, 0.42; in experiment [16], 1.23. For the same compound, in experiment [1], the composite Z-score is 0.182 (inactive). Moreover, the values for the z-score in [15] and in experiment [17] were -0.942 and -0.996 (inactive), respectively.

In the case of `CN(C)C(=O)[C@@]1(CCS(=O)(=O)c2ccccc2)N=C(c2ccc(OCCCO)cc2)O[C@H]1c1ccccc1`, the composite z-score is 1.02 with Albumin (Bos taurus); 0.413 in experiment [2]; -0.115 in experiment [3]; 0.646 in [4]; 2.15 in [5]; 0.862 in [6]. Moreover, the composite z-score is 1.16 with Sam68 (KHDRBS1); -0.98 in experiment [7]; 0.761 in experiment [8]; 2.36 in [9]; 1.23 in experiment [10]; 0.365 in experiment [11]. Further, the composite z-score in experiment [12] is 0.983; in experiment [13], 1.02; in experiment [14], -0.663; with Lefty1 it was -0.502; in experiment [16], 1.18. In addition, in experiment [1], the composite Z-score is 1.19 (inactive). For the same compound, the z-score was 0.635 in experiment [15] and -0.525 (inactive) in experiment [17].

On to `COCC1=C2[C@@H](CCc3ccccc3)OB(O)C[C@@H]2[C@@H]2C(=O)C=CC(=O)[C@@H]2C1`, for which the composite z-score was 0.739 with Albumin (Bos taurus); 0.334 in experiment [2]; -0.12 in experiment [3]; 0.295 in [4]; 0.883 in [5]; 0.481 in experiment [6]. In addition, the composite z-score in the experiment on Sam68 (KHDRBS1) turned out to be 1.31; in experiment [7] it was 0.0197; in experiment [8], 1.02; in experiment [9], 1.39; in [10], 0.736; in experiment [11], 0.238. Further, the composite z-score in experiment [12] stood at 0.0217; in experiment [13], 0.648; in experiment [14], 0.519; in the experiment on Lefty1, 0.654; in experiment [16], 0.982. Also, the composite Z-score in [1] is -0.228 (inactive). Moreover, the z-score in [15] was -1.23; in experiment [17], -3.14 (inactive).

As to `N#Cc1ccc(C(O)C2C=CC3C(=O)N(c4ccccc4)C(=O)C3N2Nc2ccccc2)cc1` (stereo not given), the composite z-score with Albumin (Bos taurus) was 1.01; in experiment [2], 0.194; in [3] it was 0.0675; in [4] it was 0.722; in experiment [5], 1.59; in experiment [6], 0.736. For the same compound, the composite z-score in the experiment with Sam68 (KHDRBS1) was 0.195; in experiment [7], -0.111; in experiment [8], 0.73; in [9] it was 0.269; in [10], 0.455; in [11], 0.575. Further, the composite z-score was 0.528 in [12]; 0.351 in experiment [13]; -0.265 in [14]; -0.454 in the experiment with Lefty1; 0.502 in experiment [16]. Moreover, the composite Z-score in [1] was 0.115 (inactive). Also, the figures for the z-score in [15] and in [17] were -0.171 and -1.26 (inactive), respectively.

Consider `COC(=O)[C@@]1(Cc2ccc(F)cc2)[C@H]2c3cc(C(=O)N4CCCC4)n(CCc4ccc(O)c(O)c4)c3C[C@H]2CN1C(=O)c1ccccc1`, for which the composite z-score worked out at 0.601 with Albumin (Bos taurus); 1.26 in experiment [2]; 0.89 in experiment [3]; 0.83 in [4]; 1.83 in [5]; 0.543 in experiment [6]. Also, the composite z-score with Sam68 (KHDRBS1) was -1.03; in experiment [7] it was -0.113; in [8], -0.697; in experiment [9], -0.371; in experiment [10], -0.253; in experiment [11] it was 0.842. The composite z-score is -2.54 in experiment [12]; -0.411 in experiment [13]; -0.751 in experiment [14]; -0.49 in the experiment on Lefty1; -0.312 in experiment [16]. Also, the composite Z-score in experiment [1] was 0.41 (inactive). Moreover, the z-score in experiment [15] is -0.692; in [17], -7.51 (inactive).
